# APP transl inh: inhibitors of APP translation via 5'UTR reporter, primary screen, APP 5'UTR luciferase, SH-SY5Y cells; SH-SY5Y APP 5'UTR-luciferase reporter, luminescence; inhibition, % at 2 µM; 190,000 compounds, 0.82% hits; AID 1285, 2008;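 active = inhibition above a set limit, derived from the sample mean plus 3 SD, cut at about 45% in these data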
# KLF5 inh: KLF5 expression inhibitors, primary screen, DLD-1 cells, luminescence | DLD-1 KLF5 promoter-luciferase reporter | inhibition, % at 5 µM | 290,000 compounds, 0.23% hits | AID 1700, 2009;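 active = inhibition above a per-plate limit of that plate's mean compound inhibition plus 3 SD, cut at about 60% in these data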;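 also: higher means less KLF5 promoter-driven luciferase light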
# IEC-6 tox-1: cytotoxicity in IEC-6 intestinal epithelial cells, primary screen, cytotoxicity control for KLF5 inhibitor project, cell-based, luminescence; IEC-6 cytotoxicity, luminescence viability; inhibition, % at 5 µM; 290,000 compounds, 0.78% hits; AID 1825, 2009; in the data active = inhibition above about 22%
# aSyn 5UTR inh: MLPCN primary screen, SNCA 5' untranslated region. alpha-synuclein 5'UTR reporter, inhibitor activity. inhibition, % (tested at 7.5 µM). 300,000 compounds, 0.82% hits; in the data active = inhibition above about 60%;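 also: H4 neuroglioblastoma cells stably carrying SNCA 5'UTR luciferase fusion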
# BaF3 tox: parental Ba/F3 cell viability inhibition, counter-screen for JAK2V617F inhibitor project, murine pro-B, CellTiter-Glo luminescence; inhibition, % at 5.6 µM; CellTiter-Glo ATP luminescence; 220,000 compounds, 1.1% hits;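 active = inhibition above a per-campaign cutoff, the mean inhibition of all tested compounds plus 3 SD, cut at about 27% in these data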
# Ba/F3 V617F tox: reduced viability of JAK2V617F-dependent Ba/F3 cells, primary screen, JAK2V617F inhibitor project, cell-based, Ba/F3 EpoR-JAK2V617F, luminescence | ATP luminescence | inhibition, % at 5.6 µM | 220,000 compounds, 1.1% hits | AID 1446, 2008;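 active = inhibition above the campaign mean plus 3 SD over all tested compounds, cut at about 24% in these data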;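 also: cytokine-independent growth of Ba/F3 cells driven by EpoR plus mutant JAK2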
# KLF5 inh confirm: KLF5 expression inhibitors, confirmation, DLD-1 cells, luminescence; shares compounds with KLF5 inh; DLD-1 KLF5 promoter firefly luciferase reporter; inhibition, % at 4 µM; 610 compounds, 79% hits; AID 1834, 2009;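 active = inhibition above a set limit taken from the earlier primary screen, cut at about 63% in these data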
# IEC-6 tox-2: cytotoxicity in rat IEC-6 cells, cytotoxicity control for KLF5 inhibitor project, cell-based, luminescence, triplicate; 610 compounds, 56% hits; inhibition, % at 4 µM; IEC-6 rat intestinal cells, viability luminescence; shares compounds with KLF5 inh; AID 1905, 2009; in the data active = inhibition above about 23%;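 also: cells exposed to compounds for 48 hours before viability read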
# A number is an active result; 0 = inactive; - = not tested or not shown. A selection: hits, their analogues and other compounds. The true share with any hit is near 2.1%.
SMILES,APP transl inh,KLF5 inh,IEC-6 tox-1,aSyn 5UTR inh,BaF3 tox,Ba/F3 V617F tox,KLF5 inh confirm,IEC-6 tox-2
COc1ccc(OC)c2sc(N(CCCN(C)C)C(=O)CCS(=O)(=O)c3ccccc3)nc12,-,-,-,0,-,-,-,-
COc1ccc(C(=O)c2ccc3oc(-c4ccc(OC)cc4)c(C#CCCO)c3c2)cc1,-,-,-,0,-,-,-,-
CN=c1scc(-c2ccc([N+](=O)[O-])cc2)n1/N=C/c1ccco1,0,0,0,0,0,0,-,-
CC(=O)c1ccc(NS(=O)(=O)c2cccc(C(=O)Nc3ccccc3C(=O)O)c2)cc1,-,0,0,0,-,-,-,-
CC(C)C(=O)NC(c1ccco1)c1ccc2cccnc2c1O (configuration not stated),84,67,0,63,60,51,96,40
O=C(NCCc1ccccc1F)c1ccc2c(c1)OCCO2,-,100,0,108,-,-,108,0
N/C(=N\OCc1ccc([N+](=O)[O-])cc1)c1ccccn1,0,88,0,112,0,0,97,0
Brc1ccc(-c2cnc3n2CCCC3)cc1,0,0,0,0,0,0,-,-
CCN(CC)CCOc1ccc(Br)cc1,0,0,0,0,0,0,-,-
CC(C)(C)c1ccc(-c2noc(CCC(N)=O)n2)cc1,71.7,86.2,0,90.8,0,0,85.4,0
Cc1n(CC(O)COCc2ccccc2)c2ccccc2[n+]1C (configuration not stated),0,0,0,0,0,0,-,-
Cc1ccc(CSc2nnc(SCC(=O)N/N=C/C=C/c3ccco3)s2)cc1,0,0,0,0,0,0,-,-
CC(=O)c1c(C)[nH]c(C(=O)NC2CCSc3ccccc32)c1C (configuration not stated),-,0,0,0,-,-,-,-
COc1cc(/C=N/Nc2nc(N3CCCC3)nc(N3CCCC3)n2)ccc1O,0,0,0,0,0,0,-,-
O=C(Nc1cccc(-c2ccc(N3CCCCC3)nn2)c1)C(F)(F)F,-,75.6,0,96.2,-,-,0,0
CC(C)(C)c1ccc(C(=O)O/N=C(\N)c2ccccn2)cc1,-,89,0,94,-,-,96,0
NC(=O)N=Nc1c(O)[nH]c2ccc([N+](=O)[O-])cc12,-,0,0,0,0,0,-,-
Cc1ccc(S(=O)(=O)Nc2cc(Cl)c(O)c3ncccc23)cc1,-,68,0,77,-,-,79,0
Cc1sc(NC(=O)c2c(F)cccc2F)nc1-c1ccccc1,-,0,0,0,-,-,-,-
C=CCn1c(SCc2cc(C(C)=O)ccc2OCC)nc2ccccc2c1=O,93,65,34,104,79,84,79,64
C/C=C/COC(=O)c1[nH]c2c(c1C)C(=O)CC(c1ccc(N(C)C)cc1)C2 (configuration not stated),0,0,0,0,0,0,-,-
O=C(Nc1cccnc1)c1cccs1,0,72.2,0,0,87.5,45.7,69.7,0
O=C(N/N=C/c1cc(Cl)ccc1O)c1ccncc1,-,70,0,0,0,0,88,0
CCOc1ccc(NC2=CC(=O)CC(c3ccco3)C2)cc1 (configuration not stated),0,0,0,0,0,0,-,-
COC(=O)c1nn(-c2ccc3c(c2)CCN3C(C)=O)cc1O,0,75.0,0,90.6,0,0,78.3,0
SMILES,APP transl inh,KLF5 inh,IEC-6 tox-1,aSyn 5UTR inh,BaF3 tox,Ba/F3 V617F tox,KLF5 inh confirm,IEC-6 tox-2
COc1ccc(S(=O)(=O)N2c3ccccc3OCC2C)cc1 (configuration not stated),96,84,79,0,73,72,79,59
CCOC(=O)C1CCN(S(=O)(=O)c2ccc(OC)c(C(=O)N3CCCCC3)c2)CC1,-,0,0,0,-,-,-,-
CC(=O)N(C)C1=C(N2CCOCC2)C(=O)c2ccccc2C1=O,0,85.4,0,76.2,101.3,101.0,84.3,0
COc1ccc(N(C(=O)c2ccccc2C)S(=O)(=O)c2cccs2)cc1,93,66,72,0,74,68,76,62
O=C(O)c1ccc(N/N=C/c2c[nH]c3ccccc23)cc1,-,77.0,0,78.6,-,-,69.9,0
Cc1ccc(NC(=O)n2ncc3c(C)cccc32)cc1F,-,83.3,0,0,-,-,85.4,0
O=S(=O)(/C=C/c1ccccc1)N1CCOCC1,-,0,0,0,-,-,-,-
O=C1CCCCC1Sc1nnc(-c2ccc3c(c2)OCO3)o1 (configuration not stated),0,66.4,0,0,0,0,0,0
Cc1ccc(C(NC(=O)C(C)C)c2cc([N+](=O)[O-])c3cccnc3c2O)cc1 (configuration not stated),0,0,0,0,0,0,-,-
Cn1c(CCN2CCCCC2)nc2cc(NC(=O)COc3ccc(Cl)cc3)ccc21,-,0,0,0,-,-,-,-
Nc1ccc(-c2nc3ccc(C(=O)O)cc3s2)cc1,67.3,108.7,0,95.4,0,0,105.1,0
Cc1ccc(C(=O)O/N=C(\N)c2ccccn2)c(C)c1,-,108.0,0,105.9,-,-,104.5,0
O=C(NCCc1ccc(Cl)cc1)c1ccc(Br)s1,-,0,0,0,-,-,-,-
CCOc1ccccc1NC(=O)CSc1nnc(CNC(=O)c2cc(OC)c(OC)c(OC)c2)o1,-,0,0,0,-,-,-,-
CCCOc1ccc2[nH]c(C(=O)N/N=C/c3cc(OC)c(OC)c(OC)c3)cc2c1,-,0,0,0,-,-,-,-
Cc1cc(/C=N/Nc2ncnc(N)c2[N+](=O)[O-])c(C)n1-c1ccccc1,-,67,0,95,0,0,97,0
Cc1ccc(-c2cc(=O)c3ccccc3[nH]2)cc1,0,0,0,0,0,0,-,-
O=C(CN1C(=O)c2ccccc2S1(=O)=O)c1ccc2c(c1)OCCO2,-,90.8,0,111.2,0,0,96.9,0
COc1ccc(/C=N\NC(=O)c2ccccc2Br)cc1COc1ccccc1,-,0,0,0,-,-,-,-
COc1ccc(C(=O)C2CCN(C(=S)NCCc3ccc(OC)c(OC)c3)CC2)cc1,0,0,0,0,0,0,-,-
CC1=Nc2cc(C(=O)NCCCOC(C)C)ccc2Sc2ccc(C)cc21,95,74,84,77,71,74,85,59
COc1ccc(CN(C(=O)c2ccc(C)cc2)C2CCS(=O)(=O)C2)cc1 (configuration not stated),-,0,0,0,-,-,-,-
COc1ccc(-n2ncc(N(C)n3cccc3)c(Cl)c2=O)cc1,0,0,0,-,0,0,-,-
